# Screens: PubChem, National Center for Advancing Translational Sciences (NCATS)
# This is a sample that favours compounds with a hit; in the whole collection about 21% have one here.
# NS1 function inh – influenza NS1 inhibition. 270,000 tested, 0.4% active. Potency, µM (highest dose often 46.1 µM), without a hit: at the top dose activity, positive = more growth; calls by dose curve; also: potency is read from the fitted curve at half-maximal effect; actives are rising curves; nearly all actives have a fitted effect of over 50% in size
#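 Growth recovery, yeast-based: influenza A NS1 expressed in S. cerevisiae causes slow growth, and suppressors are detected by OD600. The parent strain without NS1 is used as positive control.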
# Pf growth 96h – P. falciparum growth inhibition at 96 hour, primary screen for plastid delayed-death inhibitors | P. falciparum luciferase reporter growth, 96 h | Potency, µM (titrated, usually from 28.7 µM), inactives show top-dose activity change, negative = inhibition, usual class: inhibitors | 320,000 tested, 6.9% active | AID 504834; also: potency is read from the fitted curve at half-maximal effect; % is scaled to controls: 0 for no effect and ±100 for the full control effect
#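 Plates of compound plus infected erythrocytes (2% hematocrit, 0.05% parasitemia final) incubate 96 hours, 37 C, 5% CO2. Detection reagent added; reduced luminescence from the parasites' luciferase reporter flags inhibition.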
# Cycloheximide cs – counter-screen for Shiga toxin inhibitors: cycloheximide protein synthesis inhibition. 300,000 tested, 12% active. cell reporter, cycloheximide protein synthesis inhibition counterscreen. max response, %. AID 2314; in the data active = max response mostly above about 13%, no sharp cut-off; inactive = mostly below about 14%; also: read at 38.3 µM for the half of the compounds with a filed dose; 0% is about no effect
# Pf growth 48h – P. falciparum growth inhibition at 48 hours (one generation); P. falciparum luciferase growth in erythrocytes, 48 h; Potency, µM (series often up to 28.7 µM), inactives show at the highest dose activity change, negative = inhibition, hits mostly inhibitors; 310,000 tested, 5.9% active; also: potency is read from the fitted curve at half-maximal effect; % is scaled to controls: 0 for no effect and ±100 for the full control effect
#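 Growth was read as firefly luciferase luminescence after a 48 h, 37 C, 5% CO2 exposure of compounds to reporter-bearing P. falciparum cultures (0.1% parasitemia, 2% hematocrit final) in Albumax-supplemented RPMI 1640.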
# Shiga inhibitor – inhibitors of Shiga toxin in Vero cells | Vero cells, Shiga toxin protein synthesis inhibition reporter | inhibition, % at 38.7 µM | 290,000 tested, 9.2% active; in the data active = inhibition mostly above about 28%, no sharp cut-off; inactive = mostly below about 43%; also: 0% is about no effect
# SARS PLP yeast – inhibitors of SARS-CoV papain-like protease in yeast | S. cerevisiae expressing SARS-CoV PLpro, growth rescue | Potency, µM (doses to about 32.9 µM), for inactives: top-dose activity, positive = growth rescue, usual class: activators | 330,000 tested, 0.19% active | AID 485353; calls by dose curve; also: potency is read from the fitted curve at half-maximal effect; 0% is about no effect; nearly all actives have a fitted effect of over 55% in size
# * hit, by the source's call; ? = inconclusive; / = no result shown; + = active, no number; [ ] = remark or other dose. Unless noted, calls follow the shape of the dose curve; as a rule, active = well fitted inhibition curve with a large enough effect; inconclusive = small, poorly fitted or top-dose-only effect, or another doubt; inactive = no such curve, though single readings can be large or run the other way.
SMILES,NS1 function inh,Pf growth 96h,Cycloheximide cs,Pf growth 48h,Shiga inhibitor,SARS PLP yeast
COc1ccc(-n2c(C)nnc2SCC(=O)Nc2ccccc2F)cc1,1%,-8%,4,15%,-5,1%
CCCCN(C(=O)c1ccc(S(=O)(=O)N(C)C)cc1)c1nc2ccccc2s1,10%,1.9µM*,-2,?,-5,-4%
O=c1[nH]c2c(s1)C(c1ccc(O)cc1)C1C3CCC(C3)C1S2 (stereo not drawn),6%,-3%,-1,-9%,-3,0%
CC1CCN(c2ccc(C(=O)NCc3ccco3)cc2[N+](=O)[O-])CC1,-45%,1.2µM*,22*,0.83µM*,54*,-57%
Cc1ccc(-c2nn(Cc3ccccc3)cc2C(=O)N2CCN(c3ccccn3)CC2)cc1,/,?,/,13µM*,/,-4%
COc1ccc(S(=O)(=O)N2CCNC(=O)CC2)cc1,2%,-25%,-1,22%,-10,-1%
O=C(NCc1ccccn1)C(F)(F)C(F)(F)C(=O)NCc1ccccn1,?,81%,-4,3%,-7,-3%
Cc1cccc2cc(C#N)c(NCCNC(=S)NCCCN3CCOCC3)nc12,22%,-17%,-2,10µM*,-12,-1%
COC(=O)c1cccc(NC(=O)CSc2nnc(C)o2)c1,2%,-4%,3,18%,22,-1%
O=C(CCCN1C(=O)/C(=C/c2cccs2)SC1=S)NNC(=O)c1cccnc1,5%,15µM*,9,?,7,2%
CN(CC(O)COCc1ccccc1F)C1CCCCC1 (stereo not drawn),-7%,-6%,13,22%,8,-2%
O=C(Cn1nnc(-c2ccc(N3CCOCC3)cc2)n1)OC1CCCCC1,-10%,7.4µM*,2,235%,15,-4%
Cc1cccc(NC(=S)NC(=O)c2ccco2)n1,-7%,6%,16*,32%,35,6%
CC(C)C[C@@]12C(=O)N(c3cccc(Br)c3)C(=O)N1[C@H](c1ccc(Cl)cc1)[C@@H]1C(=O)N(C3CCCCC3)C(=O)[C@@H]12,/,?,/,2.6µM*,/,0%
CCCSc1nnc(NC(=O)Nc2ccc(F)cc2)s1,-17%,0%,32*,?,29,-16%
CCOC(=O)CNC(=O)CSc1nc(-c2cccc(C)c2)ns1,/,48%,11,5%,26,0%
CCc1nc(SCC(=O)NCc2ccc(F)cc2)c2c(=O)n(C)c(=O)n(C)c2n1,13%,32%,-1,5%,2,?
O=C(NC1CCN(C(=O)Nc2cccc(Cl)c2)CC1)c1ccco1,0%,-7%,-1,23%,-5,4%
Cc1ccccc1N=C1SCCN1C(=O)CN1C(=O)NC2(CCCC2)C1=O,/,-3%,/,?,/,-3%
O=C1CSC(=Nc2ccc(F)cc2)N1,6%,?,-4,?,-3,0%
N#C/C(=C\c1cccnc1)c1ccc([N+](=O)[O-])cc1,-9%,2.6µM*,5,2%,15,-13%
CN(C)c1ccc(C(c2ccc(N(C)C)cc2)c2ccc([N+](=O)[O-])cc2)cc1,-18%,12µM*,-3,-56%,4,-2%
Clc1ccsc1-c1ccc2ccccc2n1,-2%,/,57*,161%,107*,1%
Cc1ccc(N/C(CSC(N)=O)=N/S(=O)(=O)c2ccccc2)cc1,-2%,3.3µM*,8,26%,8,0%
CN(Cc1nc2ccccc2n1C)S(=O)(=O)c1ccc(F)cc1,-5%,4.7µM*,16*,23%,26,5%
SMILES,NS1 function inh,Pf growth 96h,Cycloheximide cs,Pf growth 48h,Shiga inhibitor,SARS PLP yeast
O=C(O)c1ccc(N=C2NC(=O)C(CO)(CO)S2)cc1,-8%,?,-3,-1%,8,-8%
CC1Cn2c(nnc2-c2ccccc2O)S1 (stereo not drawn),3%,-6%,-2,/,-8,5%
C[N+]1([C@H](CO)Cc2c[nH]c3ccccc23)Cc2ccccc2C1,-8%,/,/,/,/,/
O=C(Cc1cccc(Cl)c1)Nc1ccc(Br)cc1,-9%,19%,17*,8%,26,-1%
CC(C)(C)CN1CCN(CC#Cc2ccccc2)CC1CCO (stereo not drawn),22%,?,17*,14%,34,7%
C/C(=N\NC(=O)c1cccc(Br)c1)c1ccc(Br)cc1,?,66%,33*,40%,54*,0%
COc1ccc(NC(=O)CCNS(=O)(=O)c2ccc(Cl)c([N+](=O)[O-])c2)cc1S(N)(=O)=O,-4%,?,-8,?,-1,0%
Cc1cccc(C(=O)Nc2nnc(S(=O)(=O)N(C)Cc3ccco3)s2)c1,4%,46%,17,-6%,15,-2%
OC(COc1ccccc1)CN1CCN(CC(O)COc2ccccc2)CC1 (stereo not drawn),/,17%,-2,9%,11,1%
O=C(N/N=C/c1ccco1)c1cc(-c2ccccc2)nc2ccccc12,-3%,?,14,-6%,23,?
Cc1c(N(C(=O)Nc2ccccc2)C2=NCC(C)S2)c(=O)n(-c2ccccc2)n1C (stereo not drawn),-9%,43%,19,43%,35,8%
CC(C)NC(=O)c1ccc2c3n(nc2c1)-c1ccccc1CO3,-34%,106%,22*,146%,30,-11%
CC(=O)C(=Cc1cn(-c2ccccc2)nc1-c1ccccc1)C(C)=O,-31%,17%,-1,-1%,43,3%
COc1ccc(OCCNC(=O)c2ccccc2OCC(=O)Nc2ccc(NC(C)=O)cc2)cc1,?,-20%,24*,-2%,18,-12%
Nc1sc2c(c1C(=O)NC1CC1)CCCC2,/,/,/,/,/,-5%
CCOc1ccc(OCC(=O)Nc2ccc(OC)cc2[N+](=O)[O-])cc1,3%,-6%,2,26%,-3,22%
O=C(N/N=C/c1sc(=O)n(-c2ccccc2)c1Cl)c1ccncc1,0%,?,20*,?,67*,4%
COc1ccc(OC)c(-c2csc(CCn3nc(C)cc3C)n2)c1,/,-2%,3,-10%,-6,-1%
N#Cc1c(NC(=O)c2ccccc2)sc2c1CCCCC2,1%,?,48*,458%,55*,-1%
COc1ccc(C(=O)/C=C(\C)Nc2ccc(NC(C)=O)cc2)cc1,-13%,88%,-2,39%,31,12%
O=C(Nc1nnc(Cc2ccccc2)s1)C1CCC1,-15%,1.7µM*,0,?,20,9%
Clc1ccc(C2[C@H]3CN(Cc4cccnc4)[C@H](c4ccccc4)C34CC2(c2ccccc2)C4)cn1 (stereo partly drawn),4%,8.3µM*,-4,10µM*,-6,-13%
O=c1c2c3c(sc2nc2n1CCCC2)CCCC3,-30%,-96%,19*,28%,42*,-75%
CCOC(=O)c1c(N/N=C/c2cccnc2)n[nH]c1C,-2%,44%,31*,178%,49*,0%
C=C(C)C(=O)OCC(=O)NCc1ccccc1,/,?,36*,-2%,114*,-3%
